MCF10A rereplic: A quantitative high throughput screen for small molecules that induce DNA re-replication in MCF 10a normal breast cells; MCF 10A DNA re-replication, Hoechst nuclear intensity, 48 h; Potency, µM (titrated, usually from 46.1 µM), inactives show top-dose activity, positive = re-replication, actives largely listed as activators; actives 2.9% (n = 350,000); AID 624296, 2012; note: % of control where 0% means no effect; nearly all actives have a fitted effect of over 50% in size
KB-3-1 tox: qHTS assay for MDR1-selective chemotherapeutics: Primary screen using the parental adenocarcinoma cell KB-3-1; KB-3-1 viability, CellTiter-Glo ATP luminescence, 72 h; Potency, µM (doses to about 46.1 µM), actives largely listed as cytotoxic; actives 1.4% (n = 400,000); AID 1347075, 2019; note: % is set by controls: 0 for no effect and ±100 for the full control effect; nearly all actives have a fitted effect of over 60% in size
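Parental KB-3-1 adenocarcinoma cells in phenol-red-free DMEM with 10% FBS were pin-treated with compounds at several concentrations, incubated 72 h at 37 °C, and viability read by CellTiter-Glo luminescence; concentration-effect curves were fitted after normalization.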
SW480 rerep: A quantitative high throughput screen for small molecules that induce DNA re-replication in SW480 colon adenocarcinoma cells. SW480 DNA re-replication, Hoechst DNA content imaging, 48 h. Potency, µM (doses to about 46.1 µM), for inactives: at the highest dose re-replication activation, hits mostly activators. actives 1.8% (n = 340,000). AID 624297, 2012; note: % of control where 0% means no effect; nearly all actives have a fitted effect of over 55% in size
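Image-based DNA-content assay: after two days of treatment, nuclei were labelled with the DNA dye Hoechst and imaged, and hits were compounds raising the count of nuclei showing high fluorescence intensity.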
KB-V1 cytotox: qHTS assay for MDR1-selective chemotherapeutics: Primary screen using the drug-selected MDR subline cells KB-V1. KB-V1 MDR cells viability, CellTiter-Glo, 72 h. Potency, µM (titrated, usually from 46.1 µM), actives largely listed as cytotoxic. actives 3.4% (n = 400,000). AID 1347076, 2019; note: % is set by controls: 0 for no effect and ±100 for the full control effect; nearly all actives have a fitted effect of over 60% in size
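Following 72 h at 37 degrees C with compound, KB-V1 cell viability was read by CellTiter-Glo luminescence, medium being phenol-red-free DMEM plus 10% FBS; concentration-response parameters came from normalized, curve-fitted qHTS data.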
ELG1 DNA repair: qHTS screen for small molecules that inhibit ELG1-dependent DNA repair in human embryonic kidney (HEK293T) cells expressing luciferase-tagged ELG1 | HEK293T ELG1-luciferase reporter, luminescence, 16 h; DNA damage induced by 5-fluorouridine | Potency, µM (doses to about 46.1 µM), for inactives: at the top dose activity change, negative = inhibition, hits mostly inhibitors | actives 2.3% (n = 330,000) | AID 504467, 2011; note: % is set by controls: 0 for no effect and ±100 for the full control effect; nearly all actives have a fitted effect of over 55% in size
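5-Fluorouridine DNA damage + compound/DMSO, 2,000 cells/well, 16 h, 37 °C/5% CO2. ONE-Glo, 30 min RT, luminescence. Readout = decrease in reporter signal.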
Active calls of the source: *. The list is not random: actives were taken first. Their share in the collection is about 8.1%. Calls come from the whole dose curve; as a rule, active = well fitted curve in the direction sought with a large enough effect; inconclusive = small, poorly fitted or top-dose-only effect, or another doubt; inactive = no such curve, though single readings can be large; an effect the other way counts as inactive or inconclusive. Potency is the fitted concentration of half-maximal effect.

`Cc1ccc(NC(=O)c2cc(S(=O)(=O)N3CCCc4ccccc43)ccc2F)cc1F` gave KB-3-1 tox 25.9µM* and KB-V1 cytotox inactive.
For O=C(c1cc(N2C(=O)C3C4CCC(C4)C3C2=O)ccc1Cl)N1CCCCCC1 (stereo not drawn) the results were MCF10A rereplic inconclusive, KB-3-1 tox inactive, SW480 rerep 4.1%, KB-V1 cytotox inactive and ELG1 DNA repair 11.6%.
`CCOC(=O)c1ccccc1NC(=O)C1CC(=O)N(C2CCCCC2)C1` (stereo not drawn) gave MCF10A rereplic -4.1%, KB-3-1 tox inactive, SW480 rerep 3.9%, KB-V1 cytotox inactive and ELG1 DNA repair 7.7%.
`N#Cc1ccc(/C=N/NC(=O)c2cc(-c3cccs3)nc3ccccc23)cc1` gave MCF10A rereplic 20.6µM*, KB-3-1 tox inconclusive, SW480 rerep inconclusive, KB-V1 cytotox inactive and ELG1 DNA repair -20.4%.
For CCOCCCN(C(=O)c1ccco1)C(C(=O)NC1CCCC1)c1cccc(OC)c1OC (stereo not drawn) the results were MCF10A rereplic -5.2%, KB-3-1 tox inactive, SW480 rerep inconclusive, KB-V1 cytotox 16.4µM* and ELG1 DNA repair 0.3%.
Screening OCCC1CN(CCCc2ccccc2)CCN1CCc1ccccc1 (stereo not drawn) returned MCF10A rereplic 20.6µM*, KB-3-1 tox inactive, SW480 rerep -6.2%, KB-V1 cytotox inactive and ELG1 DNA repair inconclusive.
`O=C(/C=C/c1ccccc1Cl)c1cccnc1` gave MCF10A rereplic 5.8µM*, KB-3-1 tox inactive, SW480 rerep inconclusive, KB-V1 cytotox inconclusive and ELG1 DNA repair inconclusive.
`C/C(=N\NC(=O)c1ccccc1NC(=O)c1ccc(Cl)cc1)c1ccncc1` gave MCF10A rereplic 1.5%, KB-3-1 tox 1.46µM*, SW480 rerep 3.8%, KB-V1 cytotox 1.3µM* and ELG1 DNA repair inconclusive.
`O=C1C(Cl)=C(Nc2ccc3cn[nH]c3c2)C(=O)c2ccccc21` gave MCF10A rereplic 0.581µM*, KB-3-1 tox inconclusive, SW480 rerep 2.31µM*, KB-V1 cytotox inconclusive and ELG1 DNA repair inconclusive.
CCN(CC)S(=O)(=O)c1ccc(Cl)c(NC(=O)COC(=O)c2cccn2C)c1 was read as MCF10A rereplic 2.0%, KB-3-1 tox inactive, SW480 rerep 3.4%, KB-V1 cytotox 14.6µM* and ELG1 DNA repair 14.6µM*.
For Cc1ccc(S(=O)(=O)Nc2ccc(Br)cc2C(NCC(=O)O)c2ccccc2)cc1 (stereo not drawn) the results were MCF10A rereplic inconclusive, KB-3-1 tox inactive, SW480 rerep 21.7%, KB-V1 cytotox inconclusive and ELG1 DNA repair 5.1%.
Screening Cc1ccc(S(=O)(=O)N2CCN(Cc3ccc4c(c3)OCO4)CC2)cc1 returned KB-3-1 tox inactive and KB-V1 cytotox inactive.
`CCN(CC)S(=O)(=O)c1cccc(C(=O)N[C@H](C(=O)Nc2nc3ccc(F)cc3s2)C(C)C)c1` gave MCF10A rereplic inconclusive, KB-3-1 tox 14.6µM*, SW480 rerep inconclusive, KB-V1 cytotox 5.8µM* and ELG1 DNA repair inconclusive.
For CCOC(=O)N1CCN(c2nc(-c3ccccc3)c3ccccc3n2)CC1 the results were MCF10A rereplic 8.2µM*, KB-3-1 tox inactive, SW480 rerep 16.4µM*, KB-V1 cytotox inactive and ELG1 DNA repair -9.3%.
For CCOc1ccc(C(=O)NC(=S)Nc2cccc(S(=O)(=O)NC3=NCCC3)c2)cc1 the results were MCF10A rereplic 2.59µM*, KB-3-1 tox 2.31µM*, SW480 rerep inconclusive, KB-V1 cytotox 7.31µM* and ELG1 DNA repair 7.5%.
`O=C(C1CCCN(S(=O)(=O)c2cccs2)C1)N1CCN(c2cccc(Cl)c2)CC1` (stereo not drawn) gave KB-3-1 tox inactive and KB-V1 cytotox inactive.
Screening COc1ccccc1N1CCN(C(=O)C2CCN(S(=O)(=O)c3cnc[nH]3)CC2)CC1 returned KB-3-1 tox inactive and KB-V1 cytotox inactive.
CCCn1c(=S)[nH]c2cc(C(=O)N3CCN(C(=O)OCC)CC3)ccc2c1=O was read as MCF10A rereplic 2.0%, KB-3-1 tox inactive, SW480 rerep 3.8%, KB-V1 cytotox inactive and ELG1 DNA repair 11.5%.
`CCN(CC)S(=O)(=O)c1cc(C(=O)Nc2ccccc2[N+](=O)[O-])ccc1Cl` gave MCF10A rereplic inconclusive, KB-3-1 tox inactive, SW480 rerep 16.4µM*, KB-V1 cytotox inconclusive and ELG1 DNA repair inconclusive.
Screening COc1ccc(-c2cccc(NS(=O)(=O)c3ccc([N+](=O)[O-])cc3)c2)nn1 returned MCF10A rereplic 13.1%, KB-3-1 tox inactive, SW480 rerep -6.7%, KB-V1 cytotox 13µM* and ELG1 DNA repair 12.3%.
`O=C(NCCCO)C(=O)Nc1ccc2c(c1)N(S(=O)(=O)c1cccs1)CCC2` gave MCF10A rereplic 13.6%, KB-3-1 tox inactive, SW480 rerep 11.2%, KB-V1 cytotox inactive and ELG1 DNA repair 0.5%.
Screening O=C(NC(=S)NCc1cccnc1)c1ccccc1[N+](=O)[O-] returned MCF10A rereplic 0.6%, KB-3-1 tox inactive, SW480 rerep -32.4%, KB-V1 cytotox 23.1µM* and ELG1 DNA repair inconclusive.
Screening O=[N+]([O-])c1cc2cccnc2c2ncccc12 returned MCF10A rereplic 0.0%, KB-3-1 tox 0.116µM*, SW480 rerep 14.6µM*, KB-V1 cytotox inactive and ELG1 DNA repair 7.3µM*.
For OC[C@@H]1[C@@H](c2ccccc2)C(c2ccc(F)cc2)=NN1c1ccccc1 the results were MCF10A rereplic inconclusive, KB-3-1 tox inconclusive, SW480 rerep 20.6µM*, KB-V1 cytotox inactive and ELG1 DNA repair -2.0%.
`Cc1nn(C)cc1C(C)NC(=O)c1cc(COc2cccc3cnccc23)on1` (stereo not drawn) gave MCF10A rereplic 17.1%, KB-3-1 tox inactive, SW480 rerep -1.9%, KB-V1 cytotox inconclusive and ELG1 DNA repair 18.3µM*.
Screening CCOC(=O)N1CCC(N2CCN(c3cc(C)ccc3C)CC2)CC1 returned MCF10A rereplic 3.6%, KB-3-1 tox inactive, SW480 rerep -2.8%, KB-V1 cytotox 23.1µM* and ELG1 DNA repair inconclusive.
Screening CCCCn1c(=O)c2c(O)cc(=O)oc2c2ccccc21 returned MCF10A rereplic -5.3%, KB-3-1 tox inactive, SW480 rerep -9.8%, KB-V1 cytotox 4.61µM* and ELG1 DNA repair 2.0%.
C/C(=N\Nc1nc2ccccc2[nH]1)c1ccc(Cl)s1 was read as MCF10A rereplic inconclusive, KB-3-1 tox inconclusive, SW480 rerep 0.8%, KB-V1 cytotox 20.6µM* and ELG1 DNA repair inconclusive.
